Screens from PubChem BioAssay.
MCF10A rereplic = induces DNA re-replication in MCF 10a normal breast cells | Potency, µM (highest dose often 46.1 µM), actives largely listed as activators | 350,000 tested, 2.9% active | MCF 10A DNA re-replication, Hoechst nuclear intensity, 48 h; further: nearly all actives have a fitted effect of over 50% in size
Giardia kill = Giardia lamblia killing; Giardia lamblia trophozoite viability; activity change, % at 7.66 µM, hits read low; 340,000 tested, 0.15% active; in the data active means activity change below about -80%; inconclusive means between about -30% and that limit;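 further: parasites exposed to compound for two days anaerobically before the ATP read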
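Giardia lamblia trophozoites (100 cells/well) were incubated with compounds for 48 h at 37 deg C under anaerobic conditions. Viability was read as ATP content by one-step luminescence after 15-30 min at room temperature.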
KB-V1 MDR tox = kills drug-selected multidrug resistant KB-V1 cells | Potency, µM (top dose mostly 46.1 µM), actives largely listed as cytotoxic | 400,000 tested, 3.4% active | AID 1347076 | KB-V1 MDR cells viability, CellTiter-Glo, 72 h; further: nearly all actives have a fitted effect of over 60% in size
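qHTS viability screen in drug-selected KB-V1 MDR cells: 72 h compound treatment at 37 degrees C, ATP luminescence end point.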
SW480 rerep = induces DNA re-replication in SW480 colon adenocarcinoma cells; SW480 DNA re-replication, Hoechst DNA content imaging, 48 h; Potency, µM (top dose mostly 46.1 µM), usual class: activators; 340,000 tested, 1.8% active; further: nearly all actives have a fitted effect of over 55% in size
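Image-based DNA-content assay: after two days of treatment, nuclei were labelled with the DNA dye Hoechst and imaged, and hits were compounds raising the count of nuclei showing high fluorescence intensity.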
KB-3-1 cytotox = KB-3-1 parental cell cytotoxicity; 400,000 tested, 1.4% active; Potency, µM (highest dose often 46.1 µM), most hits filed as cytotoxic; AID 1347075; KB-3-1 viability, CellTiter-Glo ATP luminescence, 72 h; further: nearly all actives have a fitted effect of over 60% in size
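Using CellTiter-Glo luminescence, growth of non-resistant KB-3-1 adenocarcinoma cells is assessed 72 h after pin-tool compound addition at 37 °C. Normalized responses across the concentration series yield fitted curves.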
ASM inhibitor = human S-ASM enzyme inhibition; P17405; placental ASM, HMU-PC fluorogenic substrate, 60 min; Potency, µM (series often up to 57.5 µM), actives largely listed as inhibitors; 340,000 tested, 0.006% active; AID 504937
Target sequence (P17405 47-631 limits assumed): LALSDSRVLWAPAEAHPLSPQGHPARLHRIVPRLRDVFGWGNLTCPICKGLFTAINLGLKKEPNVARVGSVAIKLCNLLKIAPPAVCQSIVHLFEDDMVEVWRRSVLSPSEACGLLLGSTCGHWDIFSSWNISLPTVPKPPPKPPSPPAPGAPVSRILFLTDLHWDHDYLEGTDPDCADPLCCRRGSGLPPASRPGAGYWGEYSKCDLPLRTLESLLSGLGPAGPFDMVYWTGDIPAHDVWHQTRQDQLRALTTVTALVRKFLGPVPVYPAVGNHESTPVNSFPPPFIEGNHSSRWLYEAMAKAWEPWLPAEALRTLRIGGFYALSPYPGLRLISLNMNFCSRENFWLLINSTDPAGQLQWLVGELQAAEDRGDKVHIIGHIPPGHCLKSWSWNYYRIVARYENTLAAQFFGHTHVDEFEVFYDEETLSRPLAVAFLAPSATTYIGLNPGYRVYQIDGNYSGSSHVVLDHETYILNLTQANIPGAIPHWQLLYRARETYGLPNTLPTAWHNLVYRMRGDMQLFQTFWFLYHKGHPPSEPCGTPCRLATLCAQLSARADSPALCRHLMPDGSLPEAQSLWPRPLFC
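Human placenta-derived ASM enzyme was preincubated with compound for 10 minutes at room temperature, then given fluorogenic substrate HMU-PC0 (9 uM final) for 60 minutes at 37 °C; a pH 10 stop preceded fluorescence reading at Ex 386/Em 447 nm.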
Each line names hits and unclear results; the compound was inactive in the other large screens. Hits are enriched below; roughly 6.9% of the tested compounds scored in any of these assays. Unless noted, the call rests on the fitted dose curve; in most records, active means well fitted curve in the direction sought with a large enough effect; inconclusive means small, poorly fitted or top-dose-only effect, or another doubt; inactive means no such curve, though single readings can be large; an effect the other way counts as inactive or inconclusive.

Cc1cc(C(=O)OCC(=O)NC2CCS(=O)(=O)C2)c(C)n1-c1ccccc1 (configuration not stated)	KB-V1 MDR tox 16µM, KB-3-1 cytotox inconclusive
CCC(=O)Nc1ccc2nc(SCCOc3ccc(C)cc3)sc2c1	none (no result: MCF10A rereplic, Giardia kill, SW480 rerep, ASM inhibitor)
COc1cc(NC(=O)c2cc(-c3ccc(Cl)c(Cl)c3)on2)cc(OC)c1OC	none (no result: MCF10A rereplic, Giardia kill, SW480 rerep, ASM inhibitor)
CCOC(=O)c1c(NC(=O)CSc2nnc(C)s2)sc2c1CCC(CC)C2 (configuration not stated)	KB-V1 MDR tox 5.8µM, SW480 rerep inconclusive
O=C(O)c1ccc(N=NNc2cccc([N+](=O)[O-])c2)cc1	none
COc1cc(N=Nc2ccccc2C(=O)O)ccc1O	MCF10A rereplic 18µM
CC(=O)N(C(C)=O)c1ncc2c([nH]c3ccccc32)c1C#N	KB-V1 MDR tox 6.51µM
C/C(=N\NC(=O)COc1ccc(C)cc1Br)c1cc([N+](=O)[O-])cs1	MCF10A rereplic 8.2µM, Giardia kill inconclusive, KB-V1 MDR tox inconclusive, SW480 rerep 9.2µM, KB-3-1 cytotox 20.6µM
CC(=O)N1c2ccc(S(=O)(=O)N3CCC(C(=O)Nc4ccc(C)cn4)CC3)cc2CC1C (configuration not stated)	KB-3-1 cytotox 16µM
CCc1nn(C(C)C(=O)N2CCN(c3ccc(OC)cc3)CC2)c(=O)c2cc3occc3n12 (configuration not stated)	MCF10A rereplic inconclusive, SW480 rerep inconclusive, KB-3-1 cytotox 9.2µM
CO/N=C/c1ccc(OC)c(Oc2nc(OC)cc(OC)n2)c1	MCF10A rereplic 16µM, SW480 rerep 18µM, KB-3-1 cytotox 18µM
O=c1cc(N2CCCCC2)c(-c2ccccc2)nn1Cc1ccccc1Cl	MCF10A rereplic inconclusive, KB-3-1 cytotox inconclusive
NNc1nc2c(-c3cccc(C(F)(F)F)c3)nnn2c2ccccc12	MCF10A rereplic 2.9µM, KB-V1 MDR tox inconclusive, SW480 rerep 3.7µM, KB-3-1 cytotox inconclusive
O=C(Nc1ccc(C(F)(F)F)cc1)C1(c2cccs2)CCOCC1	none (no result: MCF10A rereplic, Giardia kill, SW480 rerep, ASM inhibitor)
COc1ccc(N2CCN(CCCNC(=O)c3ccc4nc(N5CCCCC5)sc4c3)CC2)cc1	none (no result: MCF10A rereplic, Giardia kill, SW480 rerep, ASM inhibitor)
CC(OC(=O)c1cccc(-n2cnnn2)c1)C(=O)N(C)c1ccccc1 (configuration not stated)	none
Cn1c(=O)n(C)c2cc(NC(=O)COc3ccccc3)ccc21	none
Cc1ccc(NNC(=O)c2cc(C)on2)c(C)c1	none
CCn1c(SCC(=O)Nc2nc(-c3ccccc3)cs2)nnc1-c1ccccc1	KB-V1 MDR tox 18.4µM
CCOC(=O)c1cc(S(=O)(=O)N2CCN(c3ccc(C(C)=O)cc3)CC2)[nH]n1	KB-V1 MDR tox inconclusive (no result: MCF10A rereplic, Giardia kill, SW480 rerep, ASM inhibitor)
O=C(Nc1cccc2ncccc12)c1cccc(Br)c1	none
Cc1ccc(N/C(N)=N/c2nc(C)cc(N3CCCCC3)n2)c(C)c1	MCF10A rereplic 18µM, KB-V1 MDR tox 10µM, SW480 rerep inconclusive, KB-3-1 cytotox 16µM
CN(CC(=O)Nc1ccc(N2CCOCC2)cc1)C(=O)CCc1cc(C(C)(C)C)c(O)c(C(C)(C)C)c1	KB-V1 MDR tox 3.7µM
CC1(C)Cc2c(sc3nc[nH]c(=O)c23)CO1	SW480 rerep 5.2µM
COc1cc(Cl)ccc1NC(=S)N(CCCN1CCOCC1)Cc1cn(C)c2ccccc12	MCF10A rereplic inconclusive, SW480 rerep inconclusive, KB-3-1 cytotox inconclusive
Cc1cc(C)cc(N(CC(=O)NCC2CCCO2)C(=O)CN2C(=O)COc3ccccc32)c1 (configuration not stated)	KB-V1 MDR tox 13µM
Cc1ccc(S(=O)(=O)N2CCN(C(=O)CSC3CCCC3)CC2)c(C)c1	KB-V1 MDR tox 4.11µM
N/N=C1\CCCc2c1[nH]c1ccc([N+](=O)[O-])cc21	KB-V1 MDR tox 4.6µM, SW480 rerep inconclusive, KB-3-1 cytotox inconclusive
CCN(CC)CCn1c(=N)n(CC(O)COc2ccccc2)c2ccccc21 (configuration not stated)	SW480 rerep 21µM
Cc1ccc(-c2nnn(CC(=O)N(CC(=O)NCC3CCCO3)c3ccc(F)c(Cl)c3)n2)o1 (configuration not stated)	KB-V1 MDR tox 14.6µM
Cc1sc2nc(SCc3ccccc3)n(Cc3ccco3)c(=O)c2c1C	MCF10A rereplic 9.2µM
Cc1ccc(C(=O)NC(C)C2CC3CCC2C3)cc1 (configuration not stated)	MCF10A rereplic inconclusive
Cc1ccc(N(C)S(=O)(=O)c2ccc(-c3coc(C)n3)cc2)cc1	none (no result: MCF10A rereplic, Giardia kill, SW480 rerep, ASM inhibitor)
CC(C)(C)c1ccc(OCc2ccc(C(=O)N3CCOCC3)o2)cc1	KB-V1 MDR tox 26µM, SW480 rerep inconclusive
CC1CCCN(C(=O)c2cccc(S(=O)(=O)Nc3cc(C(F)(F)F)ccc3Cl)c2)C1 (configuration not stated)	MCF10A rereplic inconclusive, KB-V1 MDR tox 18.4µM
CCOCCCNC(=O)/C(C#N)=C/c1ccc(C(=O)OC)cc1	none
O=C(N[C@@H]1C/C=C\C[C@H](CC(=O)N(CCO)Cc2ccccc2)C(=O)N[C@@H](Cc2ccccc2)COC1=O)OCC1c2ccccc2-c2ccccc21	MCF10A rereplic 13µM, SW480 rerep inconclusive, KB-3-1 cytotox inconclusive
CCOc1ccc(CNC(=O)CCCn2nc(CC)n3c(cc4occc43)c2=O)cc1	none
O=C(NC1CCCC1)C(c1ccc(F)cc1)N(Cc1ccc(Cl)cc1)C(=O)CCl (configuration not stated)	KB-V1 MDR tox 16µM, KB-3-1 cytotox inconclusive
CC(NC(=O)Nc1ccccc1C(F)(F)F)c1c(-n2cccc2)sc2c1CCCC2 (configuration not stated)	none (no result: MCF10A rereplic, Giardia kill, SW480 rerep, ASM inhibitor)
COCCNC(=S)N1CCN(c2nc3ccccc3s2)CC1	none
Nc1cccc(-c2nc3cc(S(=O)(=O)c4ccc5oc(-c6cccc(N)c6)nc5c4)ccc3o2)c1	MCF10A rereplic inconclusive, KB-V1 MDR tox inconclusive, SW480 rerep 6.5µM, KB-3-1 cytotox inconclusive
CN1/C(=C/C=C(/C#N)C(N)=O)C(C)(C)c2ccccc21	MCF10A rereplic 5µM, KB-V1 MDR tox inconclusive, SW480 rerep 6.3µM, KB-3-1 cytotox 2.6µM
CC1(C)CC(=O)C2=C(C1)N(Cc1ccco1)C(=O)C2(NC(=O)C1CCCCC1)C(F)(F)F (configuration not stated)	KB-V1 MDR tox inconclusive
O=C(O)c1ccccc1C(=O)c1ccc2c(c1)N(Cc1ccc(Cl)c(Cl)c1)C(=O)CO2	MCF10A rereplic inconclusive, KB-V1 MDR tox inconclusive
COc1cccc(N(C(=O)Cn2nnc(-c3ccc(Cl)cc3)n2)C(C(=O)NCC2CCCO2)c2ccc(C)cc2)c1 (configuration not stated)	none
COc1ccc(C2c3ccc4ccccc4c3Oc3ncn(CCO)c(=N)c32)cc1 (configuration not stated)	MCF10A rereplic inconclusive, SW480 rerep inconclusive
Cc1cc(C)c2cc(C#N)c(N3CCCN(C(=S)NCCCN(C)C)CC3)nc2c1	MCF10A rereplic 7.3µM, KB-V1 MDR tox inconclusive, SW480 rerep inconclusive, KB-3-1 cytotox inconclusive
CC1(C)CC[C@]2(C(=O)n3ccnc3)CC[C@]3(C)[C@H](C(=O)C=C4[C@@]5(C)C=C(C#N)C(=O)C(C)(C)[C@@H]5CC[C@]43C)[C@@H]2C1	MCF10A rereplic 0.517µM, KB-V1 MDR tox inconclusive, SW480 rerep inconclusive, KB-3-1 cytotox inconclusive
COc1cc(CCC(=O)Nc2ccc(S(=O)(=O)N3CCCC3)cc2)cc(OC)c1OC	none
Cc1ccc(NC(=O)C2CCN(S(C)(=O)=O)CC2)cc1	none
COc1ccccc1NC(=O)Cc1noc(CSc2nnc(C(F)(F)F)n2C)n1	none
Cc1ccc(-c2nnn(CC(=O)N(c3ccccc3)C(C(=O)NCC3CCCO3)c3ccc(Cl)cc3)n2)cc1 (configuration not stated)	MCF10A rereplic 18.4µM
CCOC(=O)c1sc(NC(=O)CSc2nc3ccccc3o2)c(C(=O)OCC)c1C	MCF10A rereplic inconclusive
